Laboratory results from PubChem BioAssay (NCATS).
Records with an inconclusive call do not appear. Unmarked numbers belong to inactive results. Activity calls are given as the source filed them. Calls come from the whole dose curve; as a rule, active = well fitted inhibition curve with a large enough effect; inconclusive = small, poorly fitted or top-dose-only effect; inactive = flat fitted curve, though single readings scatter.

Experiment: P-glycoprotein substrates identified in KB-8-5-11 adenocarcinoma cell line, qHTS therapeutic library screen (AID 1346987); note: nearly all actives have a fitted effect of over 65% in size
Conditions: KB-8-5-11 (P-gp overexpressing) viability, CellTiter-Glo, 72 h; series mostly up to 44.5 µM; activity change, negative = cytotoxicity: at the top concentration
Procedure, shortened: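 Human cervical adenocarcinoma KB-8-5-11 cells, selected in colchicine to over-express P-gp and assayed without it, were exposed for 72 h to titrated compounds. An ATP-based luminescent viability signal gave AC50.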
% is set by controls: 0 for no effect and ±100 for the full control effect.

Compound	activity change, negative = cytotoxicity	outcome
COc1ccc(Oc2c(Cl)cnn(C3c4ccccc4-c4ccccc43)c2=O)cc1	-17.4%	
CC(=O)/C=C/[C@H]1[C@](C)(O)[C@@H](O)[C@H](O)C2C(C)(C)CCC[C@@]21C (stereo not given in full)	-13.4%	
COc1cc(C2Oc3c(OC)cc(/C=C/C(=O)OC4CC(O)(C(=O)O)CC(O)C4O)cc3C2CO)ccc1O (stereo not given)		inactive [at 17.3 µM]
COc1ccc(/C=C/C(=O)N2CCCC2)cc1	-1.93%	
CC(C)N(CCCNC(=O)Nc1ccc(C(C)(C)C)cc1)C[C@H]1O[C@@H](n2ccc3c(N)ncnc32)[C@H](O)[C@@H]1O	8.7%	
c1ccc2c(Nc3nnc(-c4ccncc4)s3)cccc2c1	-12.4%	
C/C=C1\[C@H](O[C@@H]2O[C@H](CO)[C@@H](O)[C@H](O)[C@H]2O)OC=C(C(=O)OCCc2ccc(O)cc2)[C@H]1CC(=O)OCCc1ccc(O)cc1	-6.12% [at 17.3 µM]	
C/C(=C\CC[C@H](CO)[C@@H]1CC[C@]2(C)C3=C(CC[C@@]12C)[C@@]1(C)CCC(=O)C(C)(C)C1CC3)C(=O)O (stereo not given in full)		inactive [at 17.3 µM]
C=C1CCC2C(C)(C)CC(O)CC2(C)C1CCC(C)CC(=O)O (stereo not given)	6.03%	
C[C@@H]1O[C@@H](O[C@H]2[C@H](OC(=O)[C@]34CCC(C)(C)C[C@H]3C3=CCC5[C@@]6(C)CC[C@H](O[C@@H]7O[C@H](CO[C@@H]8OC[C@H](O)[C@H](O)[C@H]8O)[C@@H](O)[C@H](O)[C@H]7O)C(C)(C)C6CC[C@@]5(C)[C@]3(C)C[C@H]4O)OC[C@@H](O)[C@@H]2O)[C@H](O)[C@H](O[C@@H]2OC[C@](O)(CO)[C@H]2O)[C@H]1O[C@@H]1OC[C@H](O)[C@H](O[C@@H]2OC[C@@H](O)[C@H](O)[C@H]2O)[C@H]1O (stereo not given in full)	5.27% [at 9.29 µM]	
